Test results published in PubChem BioAssay.
Calls of active or inactive are those of the source.

Assays:
[1] = system: PRMT1 (protein arginine N-methyltransferase 1); assay: PRMT1 binders on small-molecule microarrays, primary screen, biochemical, small-molecule microarray, 635 nm fluorescence (AID 1088); details: small-molecule microarray binding, higher = more signal;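 note: binding of Prmt1 protein to compounds spotted on small-molecule microarray slides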
[2] = yeast growth modulation, basal conditions, primary screen, YJM789 clinical isolate, OD600, 24 h (AID 1089);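 note: growth of clinical yeast isolate S. cerevisiae YJM 789 seeded 1000 cells per well; test concentration not given here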; details: S. cerevisiae YJM789 growth, higher = more signal, called active from +8 up or from −8 down
[3] = fission yeast growth modulation, primary screen, strain 972, OD600, 24 h, no modulator (AID 1090);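 note: basal condition with compound alone and no growth modifier present; test concentration not given here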; details: S. pombe 972 growth, higher = more signal, called active from +8 up or from −8 down
[4] = S. cerevisiae growth modulation with rapamycin, primary screen, strain BY4716, OD600, 96 h (AID 1091); details: higher = more signal, called active from +8 up or from −8 down; note: test concentration not given here
[5] = target: Torsin-1A-interacting protein 2 (Homo sapiens) (UniProt Q8NFQ8); assay: LULL1 binders on small-molecule microarray, primary screen, cell lysate, human LULL1 lysate, 635/667 nm fluorescence (AID 1092); details: hLULL1 lysate binding, 635 nm fluorescence, higher = more signal;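 note: probe is lysate of COS7 cells overexpressing human LULL1; score merges per-feature 667 nm fluorescence with signal-to-noise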
Chain of Torsin-1A-interacting protein 2 (Homo sapiens) (Q8NFQ8 whole entry, looked up): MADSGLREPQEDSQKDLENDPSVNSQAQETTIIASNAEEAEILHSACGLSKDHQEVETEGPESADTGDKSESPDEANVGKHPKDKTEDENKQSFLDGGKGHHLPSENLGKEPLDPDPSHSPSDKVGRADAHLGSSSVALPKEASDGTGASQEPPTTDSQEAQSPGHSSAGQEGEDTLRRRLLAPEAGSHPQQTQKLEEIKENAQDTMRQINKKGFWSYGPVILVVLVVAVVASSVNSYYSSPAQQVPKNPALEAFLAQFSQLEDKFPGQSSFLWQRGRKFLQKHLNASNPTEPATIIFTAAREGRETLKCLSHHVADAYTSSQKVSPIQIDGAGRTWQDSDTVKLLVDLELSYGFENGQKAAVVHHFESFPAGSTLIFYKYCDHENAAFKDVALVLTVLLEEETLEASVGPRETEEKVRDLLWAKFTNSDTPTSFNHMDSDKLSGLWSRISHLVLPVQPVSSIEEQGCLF

[6] = E. coli growth modulation, two-sided OD650, primary screen, E. coli filamentation project, strain DRC41, 24 h (AID 1093); details: OD650, 24 h, higher = more signal, called active from +8 up or from −8 down;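 note: MC1000 strain lacking acrAB efflux and sulA so SOS filamentation is blocked; test concentration not given here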
[7] = small-molecule microarray binders of probe aLefty2, primary screen, biochemical, biotinylated probe, 635/667 nm fluorescence (AID 1094); details: higher = more signal;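 note: score merges spot fluorescence near 667 nm with spot signal-to-noise ratio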
[8] = system: Noggin (protein binding on small-molecule microarray); assay: Noggin binders on small-molecule microarray, primary screen, biochemical, 635/667 nm fluorescence (AID 1095); details: 635 nm fluorescence, higher = more signal;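 note: score merges 667 nm feature fluorescence with signal to noise over triplicate slides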
[9] = target: Neurogenic locus notch homolog protein 3 (Homo sapiens) (UniProt Q9UM47); assay: NOTCH3 binders on small-molecule microarray, primary screen, biochemical, 635/667 nm fluorescence (AID 1096); details: NOTCH3 binding, 635 nm fluorescence, higher = more signal
Chain of Neurogenic locus notch homolog protein 3 (Homo sapiens) (Q9UM47 whole entry, looked up): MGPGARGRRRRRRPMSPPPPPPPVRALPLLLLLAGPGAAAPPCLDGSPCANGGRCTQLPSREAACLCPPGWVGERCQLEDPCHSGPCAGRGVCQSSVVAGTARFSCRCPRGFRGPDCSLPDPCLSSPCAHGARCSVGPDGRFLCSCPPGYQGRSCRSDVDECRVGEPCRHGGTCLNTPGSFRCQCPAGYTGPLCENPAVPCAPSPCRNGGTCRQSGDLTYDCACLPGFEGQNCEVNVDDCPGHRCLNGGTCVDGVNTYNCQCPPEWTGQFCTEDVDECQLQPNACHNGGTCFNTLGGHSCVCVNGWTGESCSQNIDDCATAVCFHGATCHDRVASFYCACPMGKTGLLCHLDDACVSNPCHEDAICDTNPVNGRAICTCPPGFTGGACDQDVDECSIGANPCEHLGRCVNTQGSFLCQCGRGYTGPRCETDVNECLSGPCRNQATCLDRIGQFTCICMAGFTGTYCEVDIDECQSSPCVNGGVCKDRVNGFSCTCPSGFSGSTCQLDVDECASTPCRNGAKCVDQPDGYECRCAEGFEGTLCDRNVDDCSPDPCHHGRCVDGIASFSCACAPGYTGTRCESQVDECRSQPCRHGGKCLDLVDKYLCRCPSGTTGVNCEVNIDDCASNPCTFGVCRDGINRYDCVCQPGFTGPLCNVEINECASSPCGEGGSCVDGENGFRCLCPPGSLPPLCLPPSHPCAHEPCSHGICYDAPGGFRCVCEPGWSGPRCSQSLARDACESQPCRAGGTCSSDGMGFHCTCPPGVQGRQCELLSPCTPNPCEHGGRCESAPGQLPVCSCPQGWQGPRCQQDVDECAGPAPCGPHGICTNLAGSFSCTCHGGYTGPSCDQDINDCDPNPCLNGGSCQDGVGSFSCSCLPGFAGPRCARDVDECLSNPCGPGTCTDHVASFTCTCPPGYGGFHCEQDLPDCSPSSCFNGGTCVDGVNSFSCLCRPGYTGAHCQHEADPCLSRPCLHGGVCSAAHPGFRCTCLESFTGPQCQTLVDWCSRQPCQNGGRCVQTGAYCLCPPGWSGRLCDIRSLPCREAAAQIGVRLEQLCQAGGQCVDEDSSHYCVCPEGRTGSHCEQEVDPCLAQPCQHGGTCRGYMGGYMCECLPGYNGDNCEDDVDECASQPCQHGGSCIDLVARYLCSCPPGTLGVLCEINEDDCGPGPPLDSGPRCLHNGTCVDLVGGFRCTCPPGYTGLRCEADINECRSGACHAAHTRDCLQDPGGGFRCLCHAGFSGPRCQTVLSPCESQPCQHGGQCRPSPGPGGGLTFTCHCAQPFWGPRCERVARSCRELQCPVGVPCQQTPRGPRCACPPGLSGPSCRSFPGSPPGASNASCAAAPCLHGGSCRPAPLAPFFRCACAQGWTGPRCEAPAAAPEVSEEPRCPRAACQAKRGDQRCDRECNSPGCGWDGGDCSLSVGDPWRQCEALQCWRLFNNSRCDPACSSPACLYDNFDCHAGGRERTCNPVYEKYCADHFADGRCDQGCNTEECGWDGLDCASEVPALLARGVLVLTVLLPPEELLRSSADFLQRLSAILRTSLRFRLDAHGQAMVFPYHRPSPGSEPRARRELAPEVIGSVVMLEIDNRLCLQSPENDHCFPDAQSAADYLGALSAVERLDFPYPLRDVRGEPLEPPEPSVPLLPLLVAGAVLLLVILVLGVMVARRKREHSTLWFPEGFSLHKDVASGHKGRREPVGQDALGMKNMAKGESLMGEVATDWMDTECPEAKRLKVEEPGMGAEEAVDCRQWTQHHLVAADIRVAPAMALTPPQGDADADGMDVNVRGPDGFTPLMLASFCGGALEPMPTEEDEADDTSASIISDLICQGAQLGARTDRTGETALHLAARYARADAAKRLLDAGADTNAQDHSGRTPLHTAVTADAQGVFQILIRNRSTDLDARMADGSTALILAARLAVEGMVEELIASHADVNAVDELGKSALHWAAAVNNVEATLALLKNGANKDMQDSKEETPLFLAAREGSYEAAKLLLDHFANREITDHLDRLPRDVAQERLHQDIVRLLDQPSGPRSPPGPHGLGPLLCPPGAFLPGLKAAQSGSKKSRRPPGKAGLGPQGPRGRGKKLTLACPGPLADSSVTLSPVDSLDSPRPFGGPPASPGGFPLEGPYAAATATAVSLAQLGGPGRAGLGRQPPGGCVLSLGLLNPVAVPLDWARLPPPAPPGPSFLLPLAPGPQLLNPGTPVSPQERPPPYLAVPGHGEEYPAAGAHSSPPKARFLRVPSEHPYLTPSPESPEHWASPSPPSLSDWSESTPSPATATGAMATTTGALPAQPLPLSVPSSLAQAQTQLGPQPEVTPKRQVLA

[10] = small-molecule microarray binders of probe aEGFR, primary screen, biochemical, biotinylated probe, 635/667 nm fluorescence (AID 1097); details: higher = more signal;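 note: probe is a biotinylated anti-EGFR antibody binding compounds printed on slides; score combines fluorescence near 667 nm and signal to noise of each spot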
[11] = system: Plasmodium falciparum Sir2 (PF13_0152, Sir2A); assay: pfSir2 binders on small-molecule microarrays, primary screen, biochemical, small-molecule microarray, 635 nm fluorescence (AID 1098); details: small-molecule microarray binding, fluorescence 635 nm; higher = more signal;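 note: score merges spot fluorescence intensity with its signal-to-noise ratio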
[12] = small-molecule microarray binders of probe aDKK1, primary screen, biochemical, biotinylated probe, 635/667 nm fluorescence (AID 1099); details: higher = more signal;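 note: score merges 667nm spot fluorescence with signal to noise across triplicate slides; reference of the scale not given here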
[13] = small-molecule microarray binders of probe aCHRDL2, primary screen, biochemical, biotinylated probe, 635/667 nm fluorescence (AID 1100); details: higher = more signal
[14] = splicing luciferase reporter signal modulators, primary screen, spliceosome inhibition project, cell-based, HEK293, splice +/- reporter (AID 1101); details: luminescence, 24 h, higher = more signal, called active from +8 up or from −8 down;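 note: HEK293 cells carrying a splicing-competent luciferase reporter gene; test concentration not given here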
[15] = target: Fibroblast growth factor 10 (Homo sapiens) (UniProt O15520); assay: FGF10 binders on small-molecule microarrays, primary screen, biochemical, small-molecule microarray, 635 nm fluorescence (AID 1102); details: FGF10 binding, fluorescence 635 nm, higher = more signal
Chain of Fibroblast growth factor 10 (Homo sapiens) (O15520 whole entry, looked up): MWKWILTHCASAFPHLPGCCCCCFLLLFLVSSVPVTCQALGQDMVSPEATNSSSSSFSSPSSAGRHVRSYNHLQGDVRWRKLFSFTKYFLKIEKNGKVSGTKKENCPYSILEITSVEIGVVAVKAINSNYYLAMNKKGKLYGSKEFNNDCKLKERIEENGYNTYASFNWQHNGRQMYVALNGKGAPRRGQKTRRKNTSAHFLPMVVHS

[16] = system: glycogen synthase kinase-3 (GSK3A per assay name; protocol says GSK3B); assay: GSK3 binders on small-molecule microarrays, primary screen, biochemical, small-molecule microarray, 635 nm fluorescence, GSK3A (AID 1103); details: small-molecule microarray binding, fluorescence 635 nm; higher = more signal; note: the record names both GSK3A and GSK3B
[17] = target: Epidermal growth factor receptor (Homo sapiens) (UniProt P00533); assay: EGFR binders on small-molecule microarrays, primary screen, biochemical, small-molecule microarray, 635 nm fluorescence (AID 1104); details: EGFR binding, higher = more signal;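 note: score merges 667 nm emission intensity with spot signal to noise over triplicate slides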
Chain of Epidermal growth factor receptor (Homo sapiens) (P00533 whole entry, looked up): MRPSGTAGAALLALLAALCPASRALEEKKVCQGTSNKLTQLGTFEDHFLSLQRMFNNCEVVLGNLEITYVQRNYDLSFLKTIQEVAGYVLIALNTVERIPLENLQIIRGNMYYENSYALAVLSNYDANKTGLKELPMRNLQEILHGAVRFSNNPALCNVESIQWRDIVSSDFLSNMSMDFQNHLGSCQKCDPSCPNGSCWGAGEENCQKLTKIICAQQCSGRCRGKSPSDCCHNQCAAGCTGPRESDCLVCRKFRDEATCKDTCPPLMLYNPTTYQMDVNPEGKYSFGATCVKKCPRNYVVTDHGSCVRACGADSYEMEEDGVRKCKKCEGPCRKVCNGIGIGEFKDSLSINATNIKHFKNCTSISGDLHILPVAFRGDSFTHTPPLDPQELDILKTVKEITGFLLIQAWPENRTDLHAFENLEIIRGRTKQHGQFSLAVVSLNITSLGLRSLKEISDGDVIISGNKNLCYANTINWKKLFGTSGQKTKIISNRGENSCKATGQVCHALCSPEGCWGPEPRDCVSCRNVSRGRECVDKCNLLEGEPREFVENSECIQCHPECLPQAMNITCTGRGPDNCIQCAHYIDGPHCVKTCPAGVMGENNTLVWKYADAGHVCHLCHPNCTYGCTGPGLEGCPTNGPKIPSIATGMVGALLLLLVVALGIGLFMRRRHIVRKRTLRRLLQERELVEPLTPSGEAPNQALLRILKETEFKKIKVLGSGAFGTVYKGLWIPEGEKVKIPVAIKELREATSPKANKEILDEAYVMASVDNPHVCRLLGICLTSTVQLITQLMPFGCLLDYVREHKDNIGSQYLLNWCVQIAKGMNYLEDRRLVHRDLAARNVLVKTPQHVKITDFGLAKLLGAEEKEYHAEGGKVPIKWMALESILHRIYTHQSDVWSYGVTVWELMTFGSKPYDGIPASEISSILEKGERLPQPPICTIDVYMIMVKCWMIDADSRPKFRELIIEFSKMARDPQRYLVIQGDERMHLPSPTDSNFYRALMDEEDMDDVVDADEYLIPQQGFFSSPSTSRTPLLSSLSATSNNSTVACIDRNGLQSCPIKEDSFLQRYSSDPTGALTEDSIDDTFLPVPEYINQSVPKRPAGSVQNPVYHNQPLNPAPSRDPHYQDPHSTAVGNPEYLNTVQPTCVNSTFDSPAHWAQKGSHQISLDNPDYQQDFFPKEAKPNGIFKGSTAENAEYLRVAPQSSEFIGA

[18] = target: Follistatin-related protein 3 (Homo sapiens) (UniProt O95633); assay: FSTL3 binders on small-molecule microarrays, primary screen, biochemical, small-molecule microarray, 635 nm fluorescence (AID 1105); details: FSTL3 binding, higher = more signal;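 note: score merges emission near 667 nm and signal to noise per printed spot across three slides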
Chain of Follistatin-related protein 3 (Homo sapiens) (O95633 whole entry, looked up): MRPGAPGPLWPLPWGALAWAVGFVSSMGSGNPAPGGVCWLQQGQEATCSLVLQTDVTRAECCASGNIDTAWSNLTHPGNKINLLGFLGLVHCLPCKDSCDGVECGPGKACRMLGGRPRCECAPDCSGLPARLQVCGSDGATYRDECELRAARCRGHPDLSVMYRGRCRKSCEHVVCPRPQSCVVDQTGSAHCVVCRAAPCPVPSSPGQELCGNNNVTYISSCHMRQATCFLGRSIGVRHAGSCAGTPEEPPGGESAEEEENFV

[19] = target: Dickkopf-related protein 1 (Homo sapiens) (UniProt O94907); assay: DKK1 binders on small-molecule microarrays, primary screen, biochemical, small-molecule microarray, 635 nm fluorescence scan (AID 1106); details: DKK1 binding, higher = more signal;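 note: score merges emission near 667 nm with signal to noise over three replicate slides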
Chain of Dickkopf-related protein 1 (Homo sapiens) (O94907 whole entry, looked up): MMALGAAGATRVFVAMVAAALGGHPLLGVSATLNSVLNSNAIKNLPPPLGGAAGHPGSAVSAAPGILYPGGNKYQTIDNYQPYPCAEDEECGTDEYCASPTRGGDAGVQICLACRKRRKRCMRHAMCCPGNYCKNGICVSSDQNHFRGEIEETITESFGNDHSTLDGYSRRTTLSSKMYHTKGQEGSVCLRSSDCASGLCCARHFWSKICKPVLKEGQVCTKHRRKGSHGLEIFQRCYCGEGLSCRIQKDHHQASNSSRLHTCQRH

[20] = system: Inhibin beta A chain (activin A); assay: INHBA (activin A) binders on microarrays, primary screen, biochemical, small-molecule microarray, 635 nm fluorescence scan (AID 1107); details: small-molecule microarray binding, higher = more signal;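 note: mouse activin A protein probed at 4.33 µg/mL on printed slides; score merges bound-protein fluorescence near 667 nm with spot signal-to-noise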

| Compound | composite z-score [1] | z-score [2] | z-score [3] | z-score [4] | composite z-score [5] | z-score [6] | composite z-score [7] | composite z-score [8] | composite z-score [9] | composite z-score [10] | composite z-score [11] | composite z-score [12] | composite z-score [13] | z-score [14] | composite z-score [15] | composite z-score [16] | composite z-score [17] | composite z-score [18] | composite z-score [19] | composite z-score [20] |
| --- | --- | --- | --- | --- | --- | --- | --- | --- | --- | --- | --- | --- | --- | --- | --- | --- | --- | --- | --- | --- |
| O=C1C2C=CC(C(O)c3c(F)cccc3Cl)N(Nc3ccc([N+](=O)[O-])cc3)C2C(=O)N1c1ccccc1 (stereo not given) | 1.55 | -1.01 (inactive) | 1.35 (inactive) | 4.59 (inactive) | 3.54 | 0.636 (inactive) | 0.13 | 0.432 | 1.09 | -0.0021 | 0.77 | -0.124 | -0.0918 | -0.108 (inactive) | 1.2 | 1.27 | 0.518 | 1.45 | 0.875 | 0.191 |
| Cc1ccc(S[C@]2(C(=O)NC3CC3)CC(=O)N(C(C)C)[C@@H]2c2ccc(CO)cc2I)cc1 | 1.27 | -0.812 (inactive) | -2.43 (inactive) | -0.2 (inactive) | 2.83 | -1.34 (inactive) | -0.0865 | -0.294 | 0.624 | -0.196 | 1.37 | -0.299 | 0.812 | -1.89 (inactive) | 0.377 | -0.122 | -0.638 | 0.101 | -1.37 | 0.318 |
| COc1ccccc1CN1C(=O)c2ccccc2[C@](Cc2ccccc2I)(C(=O)NCC(C)C)[C@@H]1c1ccc(CO)cc1 | 1.33 | -0.747 (inactive) | -0.652 (inactive) | 0.0134 (inactive) | 2.11 | 2.2 (inactive) | 0.103 | -0.371 | 0.139 | -0.0721 | 1.66 | 0.736 | 1.01 | 0.0236 (inactive) | -0.0272 | -0.0773 | -1.19 | -0.408 | -1.27 | -0.316 |
| COc1ccc([Si](C)(C)[C@H]2[C@H](CC(=O)N3Cc4ccccc4C[C@H]3CO)O[C@@]3(C(=O)N(c4ccccc4)c4ccccc43)[C@@H]2C)cc1 | 1.53 | -2.39 (inactive) | -1.61 (inactive) | -0.776 (inactive) | 1.47 | 1.65 (inactive) | -0.0088 | 1.85 | 1.09 | 0.0059 | 1.64 | -0.179 | -0.339 | -0.691 (inactive) | 1.11 | 1.27 | 1.13 | 1.45 | 0.75 | 1.47 |
| COc1ccc([Si](C)(C)[C@H]2[C@H](CC(=O)N3Cc4ccccc4C[C@H]3CO)O[C@@]3(C(=O)N(C)c4c(Br)cc(C)cc43)[C@@H]2C)cc1 | 1.54 | 0.344 (inactive) | 0.788 (inactive) | 5.53 (inactive) | 0.986 | -0.498 (inactive) | -0.0631 | 1.42 | 1.09 | -0.0828 | 0.842 | -0.149 | -0.246 | -1.97 (inactive) | 1.19 | 0.332 | 0.552 | 1.09 | 0.474 | 0.96 |
| C=C(C)[C@@H]1CC=C(C(O)C2C=CC3C(=O)N(c4ccccc4)C(=O)C3N2Nc2ccc([N+](=O)[O-])cc2)CC1 (stereo not given in full) | 1.55 | -0.0158 (inactive) | 0.348 (inactive) | 3.6 (inactive) | 3.57 | -1.96 (inactive) | -0.0357 | 0.939 | 1.05 | -0.0435 | -0.0606 | 0.32 | 0.822 | -0.682 (inactive) | 1.27 | 1.31 | 0.613 | 1.44 | -0.103 | 0.883 |
| COCCCNC(=O)[C@@]1(CCS(=O)(=O)c2ccccc2)COC(c2ccc(OCCCO)cc2)=N1 | 1.36 | 0.134 (inactive) | -0.0454 (inactive) | -0.403 (inactive) | 3.67 | 1.52 (inactive) | 0.472 | 0.878 | 0.56 | 0.195 | 1.37 | 1.56 | 1.47 | 0.0749 (inactive) | 0.946 | 0.878 | -0.318 | -0.0346 | -0.0211 | 0.952 |
| C=CC[C@]1(C(=O)NCC(O)CO)COC(c2ccc(OCCCO)cc2)=N1 (stereo not given in full) | -0.726 | 0.26 (inactive) | 0.691 (inactive) | 0.959 (inactive) | 2.15 | -0.363 (inactive) | 0.479 | -0.415 | -1.35 | 0.0444 | -0.329 | 0.787 | 1.05 | 0.2 (inactive) | -0.106 | 0.0993 | -1.18 | -0.865 | -0.463 | 1.12 |
| CN(C)CCCC[C@@H]1NC(=O)[C@@H]2C[C@H](C(=O)NCCCCCN)[C@H](c3cccc(OCCO)c3)N2C1=O | 1.32 | -5.45 (inactive) | -3.9 (inactive) | -0.962 (inactive) | 1.96 | 2.65 (inactive) | -0.0592 | 1.17 | 1.04 | -0.0943 | 0.789 | -0.0024 | -0.21 | -1.66 (inactive) | 0.824 | 1.16 | 0.428 | 0.567 | 0.565 | -0.401 |
